Screening data as filed in PubChem.
CYP2C19 inhib: blockers of cytochrome P450 2C19 activity – biochemical, luminescence, ADME assay, primary screen. inhibition, % at 5 µM. P33261. CYP2C19 Supersomes, luciferin-H EGE luminescence, 30 min. 96,000 tested, 21% active. AID 778, 2007;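 active = CYP2C19 inhibition above a set limit at 5 µM in the primary screen, cut at about 50% in these data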;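 also: plate controls were negative control wells for no effect and 2.5 mM tranylcypromine positive control for full effect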
CYP2C9 act: human CYP2C9 activators, primary screen, biochemical, luminescence; Cytochrome P450 2C9 (Homo sapiens), P11712; activation factor at 5 µM; recombinant CYP2C9, luciferin-H conversion; stronger effect = higher value; factor 1 = untreated enzyme, 0 = blocked; 96,000 tested, 1.4% active;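 active = activation factor of 2 or more for CYP2C9 at a 5 µM dose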;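 also: 0 = sulfaphenazole-blocked wells and 1 = vehicle-only wells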
CYP2C19 activ: human CYP2C19 activators, primary screen, biochemical, luminescence; Cytochrome P450 2C19 (Homo sapiens), P33261; recombinant CYP2C19, luciferin-H EGE luminescence; stronger effect = higher value; 0 = fully inhibited enzyme, 1 = untreated enzyme; activation factor at 5 µM; 96,000 tested, under 10 active;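 active = activation factor of at least 2 at 5 µM in the primary screen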;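 also: 0 = wells with 2.5 mM tranylcypromine and 1 = vehicle-only wells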
sEH act: soluble epoxide hydrolase activators, primary screen, biochemical, human sEH. Bifunctional epoxide hydrolase 2 (Homo sapiens), P34913. purified human sEH enzymatic activity, activator screen. activation, % at 2 µM. 91,000 tested, 0.04% active; in the data active = activation above about 37%
sEH inhibitor: soluble epoxide hydrolase inhibitors, primary screen, biochemical, human sEH; recombinant human sEH enzymatic activity assay; 91,000 tested, 0.34% active; inhibition, % at 2 µM; AID 707, 2007; Bifunctional epoxide hydrolase 2 (Homo sapiens), P34913; in the data active = inhibition above about 80%
CYP2C9 inh: blockers of cytochrome P450 2C9 activity – biochemical, luminescence, ADME assay, primary screen | AID 777, 2007 | 96,000 tested, 20% active | CYP2C9 Supersomes, luciferin-H conversion | P11712 | inhibition, % at 5 µM;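 active = blocking of liver enzyme CYP2C9 beyond about 50% at 5 µM, limit read from the data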
The depositor's hits bear a star; . = no result shown. The list is not random: actives were taken first. Their share in the collection is about 27%.

SMILES	CYP2C19 inhib	CYP2C9 act	CYP2C19 activ	sEH act	sEH inhibitor	CYP2C9 inh
CN(CCOc1ccc(Cl)cc1)c1ccc(S(=O)(=O)N2CCCCC2)cn1	38	1.3	0.6	14	-15	-31
O=C(CSc1nnc(CNc2ccccc2)o1)N1CCN(C(=O)c2ccco2)CC1	.	.	.	10	-12	.
O=C(Nc1cccc(F)c1)C1CCCN1S(=O)(=O)c1cccc2cccnc12 (stereo unspecified)	80*	0.2	0.2	4	-6	81*
CCOC(=O)c1c(C=O)c(C)n(Cc2ccc(C)cc2)c1C	76*	0	0.2	-2	1	96*
O=C(Nc1ccc2oc(=O)ccc2c1)c1cccnc1	.	.	.	-10	12	.
Cn1c(=O)c2nc(Cl)n(Cc3ccc(Cl)cc3Cl)c2n(C)c1=O	.	.	.	4	-5	.
O=[N+]([O-])c1cccc(C(=Nc2cccc(Cl)c2)NO)c1	91*	0.1	0.1	-16	18	87*
O=c1cc(Cl)[nH]c(=O)n1CCNc1ncc(C(F)(F)F)cc1Cl	68*	0	0.3	17	-15	100*
CCOC(=O)c1c(CN2CCC(C)CC2)oc2ccc(OC)cc12	52*	0.8	0.5	-9	10	23
COc1ccc(S(=O)(=O)N(C)CC(=O)Nc2c(F)cccc2F)cc1	80*	1.8	0.2	1	-3	-84
CCc1ccc2c(c1)CCCN2C(=O)c1ccccc1C(=O)O	49	0.7	0.5	4	-4	33
Cc1[nH]c(=O)[nH]c(=O)c1S(=O)(=O)N1c2ccc(F)cc2CCC1C (stereo unspecified)	44	0.8	0.6	-8	6	16
Cc1ccc(C(=O)N/N=C2\SCC(=O)N2c2cc(C)ccc2C)cc1	.	.	.	-2	7	.
Cc1cccc(C)c1NC(=O)C1(N(Cc2ccco2)C(=O)c2ccccn2)CCCC1	41	0.4	0.6	-8	12	63*
CCC(C)(C)n1nnnc1C(c1cc2cc(C)cc(C)c2[nH]c1=O)N1CCN(Cc2ccc3c(c2)OCO3)CC1 (stereo unspecified)	26	0.2	0.7	0	-2	80*
CSc1cccc(NC(=O)Nc2ccccc2)c1	44	0.7	0.6	-57	57	28
Cc1ccccc1-n1c(-c2ccncc2)n[nH]c1=S	54*	0.7	0.5	.	.	29
CC(OC(=O)c1ccccc1NCc1ccco1)C(=O)Nc1ncc(Cl)cc1Cl (stereo unspecified)	66*	0.2	0.3	.	.	81*
N#Cc1c(/N=C/c2ccccc2)oc(-c2ccccc2)c1-c1ccccc1	.	.	.	-12	12	.
Cc1cc(Oc2ccccc2)nc(OCC#N)n1	32	1	0.7	21	-23	2
O=S(=O)(Nc1ccc(-c2csc(-c3ccccc3)n2)cc1)c1ccc(F)cc1	8	0	0.9	3	-4	97*
CCOc1ccc(C2CC(c3ccccc3C)n3ncnc3N2)cc1 (stereo unspecified)	64*	1	0.4	.	.	3
CCOCCn1c(SC)nc2c1c(=O)[nH]c(=O)n2C	-13	1	1.1	-1	4	-4
CCOC(=O)c1c(N)sc(C(O)(C(F)(F)F)C(F)(F)F)c1-c1ccc(Cl)cc1	62*	0.1	0.4	-8	9	86*
CC(C)NC(=O)CN(CCc1ccccc1)S(C)(=O)=O	82*	0.9	0.2	.	.	11
SMILES	CYP2C19 inhib	CYP2C9 act	CYP2C19 activ	sEH act	sEH inhibitor	CYP2C9 inh
CSc1ccc(NC(=O)CC(C)=O)cc1	-1	1.1	1	-3	3	-14
CC(C)(C)c1cc(CNC2CS(=O)(=O)C[C@@H]2O)cc(C(C)(C)C)c1O (stereo partly specified)	6	0.9	0.9	13	-16	15
Cn1c(CNC(=O)Cc2ccc3c(c2)OCO3)nnc1SCc1ccccc1	21	1.2	0.8	-8	8	-16
CCOC(=O)CC1C(=O)NCCN1S(=O)(=O)c1cc(Cl)c(Cl)cc1Cl (stereo unspecified)	62*	1.2	0.4	2	-2	-21
Cc1ccccc1C(=O)Nc1ccc2nc3n(c(=O)c2c1)CCC3	-14	1	1.1	10	-9	-4
O=C(CN1C(=O)COc2ccccc21)N(Cc1ccc2c(c1)OCO2)CC1CCCO1 (stereo unspecified)	14	0.9	0.9	14	-16	14
